This note sets out measurements from PubChem BioAssay (NCI).

Compounds without any hit were thinned out: in the full panel of roughly 83,000, 20% have a hit.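 Cells were grown in 96-well plates and exposed to the test compound at a single concentration for 48 hours; results are reported as percent growth, with values below 10 considered active.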 Values without a mark were called inactive. Calls of active or inactive are those of the source.

Test in all cases: NCI-60 one-dose screen, 48 h (100 = growth as untreated, 0 = no growth, -100 = all killed)
Assay [1] relates to RPMI-8226 leukemia. The note with it: 10 µM unless noted.
For assay [2], the system named is OVCAR-8 ovarian. The settings on record: 10 µM unless noted.
Assay [3] deals with OVCAR-5 ovarian. The settings on record: 10 µM unless noted.
The subject of assay [4] is OVCAR-4 ovarian. The settings on record: 10 µM unless noted.
In assay [5] the test system is IGROV1 ovarian. The settings on record: 10 µM unless noted.
In assay [6] the test system is OVCAR-3 ovarian. The settings on record: 10 µM unless noted.
Assay [7] has as its system HS 578T breast. The settings on record: 10 µM unless noted.
Assay [8] concerns T-47D breast. The settings on record: 10 µM unless noted.
Assay [9] concerns BT-549 breast. The note with it: 10 µM unless noted.
The subject of assay [10] is MDA-MB-435 melanoma. The note with it: 10 µM unless noted.
Assay [11] has as its system SW-620 colon. The settings on record: 10 µM unless noted.
In assay [12] the test system is MCF7 breast. The note with it: 10 µM.
The test system of assay [13] is HCT-116 colon. The note with it: 10 µM unless noted.
Assay [14] relates to HCC-2998 colon. The note with it: 10 µM unless noted.
The test system of assay [15] is KM12 colon. The settings on record: 10 µM unless noted.
Assay [16] has as its system NCI/ADR-RES ovarian. The settings on record: 10 µM unless noted.

With `O=C1Nc2ccccc2/C1=C/c1ccc[nH]1`, the growth in [1] was 97.6%; in assay [2], 92.8%; in assay [3], 78.7%; in assay [4], 29.8%; in [5], 49.7%; in assay [6], 81.7%. In addition, the growth in [7] was 86.6%; in assay [8] it was -24.3% (active); in assay [9] it was 57.8%; in [10], 101%; in assay [11] it was 89.3%; in assay [12], 12.8%. Besides, the figures for the growth in assay [13], in assay [14] and in [15] were 96%, 54.7% and 10.4%, respectively.

On to `Cc1ccc(NC2=CC(=O)C(=O)c3ccccc32)c(C)c1`, for which the growth in assay [1] is 56.7%; in [2], 27.9%; in [3], 80.3%; in assay [4], 48.1%; in [5], 35.6%; in assay [6], -15.6% (active). The growth in assay [7] is 79.5%; in [16], 15.6%; in [8], 22.9%; in assay [10], -77% (active); in assay [11], 34.9%; in assay [13] it was -6.25% (active). Moreover, the growth is 29.1% in assay [14] and 46.4% in assay [15].

Regarding `O=C1c2ccccc2C(=O)c2c1ccc1[nH]c(CCl)nc21`, the growth is -40.3% (active) in assay [1]; 20.1% in assay [2]; 70.4% in [3]; -20.4% (active) in assay [4]; 15.2% in [5]; -35.9% (active) in assay [6]. The growth in [7] was 18.2%; in assay [16], 34.5%; in assay [8], -21.5% (active); in [10], 28.6%; in assay [11] it was -23.7% (active); in [12], 6.47% (active). For the same compound, the figures for the growth in [13], in [14] and in assay [15] were -6.49% (active), 65.5% and 22.9%, respectively.

Consider `COC(=O)/C(CCC=C(C)C)=C1\[C@@H](OC(C)=O)C[C@@]2(C)[C@H]1C[C@@H](O)[C@H]1[C@@]3(C)CC[C@H](NCCO)[C@@H](C)[C@@H]3CC[C@@]12C`, for which the growth in assay [1] is 101%; in [2], 101%; in assay [3] it was 104%; in assay [4], 107%; in assay [5] it was 99.4%; in assay [6], 105%. The growth in assay [7] is 93.3%; in assay [16] it was 101%; in assay [8] it was 103%; in assay [9], 114%; in [10], 98.9%; in assay [11] it was 97%. Also, the growth in assay [12] is 98.8%; in assay [13], 105%; in assay [14] it was 106%; in assay [15], 103%.

As to `O=C(Cn1cc(COc2ncnc3c2cnn3-c2ccccc2)nn1)Nc1ccccn1`, the growth in [1] was 84.4%; in assay [2], 92.5%; in assay [3] it was 93.7%; in assay [4], 92.7%; in assay [5], 95.4%; in assay [6] it was 100%. For the same compound, the growth in assay [7] was 88.3%; in assay [16], 91.5%; in assay [8] it was 80.9%; in assay [9] it was 94%; in [10], 98%; in [11] it was 102%. Also, the growth is 90.4% in assay [12], 98.2% in [13], 120% in [14] and 100% in [15].

Regarding `O=c1c2cc(F)ccc2sc2c(Nc3ccncc3)nc3ccccc3c12`, the growth in assay [1] was -31.4% (active); in [2], -18% (active); in assay [3], -2.06% (active); in [4] it was -67.5% (active); in [5], 70.7%; in [6] it was 36.5%. The growth was 75.3% in assay [7]; -3.72% (active) in [8]; 81.5% in assay [9]; -62.1% (active) in assay [10]; -74.6% (active) in assay [11]; -77.9% (active) in assay [12]. Besides, the growth is -48.9% (active) in [13], 75.9% in assay [14] and 1.24% (active) in [15].

Regarding `O=c1oc2ccc(Br)cc2c(=O)n1-c1ccc(F)cc1F`, the growth in assay [1] was -4.83% (active); in assay [2], 11%; in assay [3], 20.1%; in [4], 15%; in assay [5], 19.3%; in assay [6], 4.73% (active). For the same compound, the growth in assay [7] was 5.31% (active); in assay [16], 5.44% (active); in assay [8] it was -9.1% (active); in assay [10] it was 2.57% (active); in assay [11] it was 16.3%; in [12], 2.33% (active). Further, the growth in [13] is 4.49% (active); in assay [14], 17.4%; in [15] it was 4.24% (active).

With `O=c1c(-c2nc3ccccc3[nH]2)cc2ccccc2n1Cc1cn(Cc2ccc(N3CCOCC3)cc2)nn1`, the growth in [1] was 80.4%; in [2], 37.4%; in [3], 77.3%; in assay [4] it was 6.82% (active); in assay [5], 40%; in assay [6], 83.5%. For the same compound, the growth was 74.7% in assay [7]; 68.8% in [16]; 71.4% in [8]; 45.9% in assay [9]; 76.6% in assay [10]; 70.7% in assay [11]. The growth in [12] is 56.8%; in [13] it was 83.6%; in assay [14], 93.2%; in assay [15] it was 87.3%.

For `O=c1c(-c2nc3ccccc3[nH]2)cc2ccccc2n1Cc1cn(Cc2ccccc2Cl)nn1`, the growth in assay [1] is 12.4%; in assay [2], 50.4%; in assay [3], 78.2%; in assay [4] it was -22% (active); in [5], 27.9%; in assay [6] it was 19.8%. The growth was 19.2% in assay [7]; 66.4% in assay [8]; 13.3% in [9]; 15.1% in assay [10]; 37.5% in assay [11]; 26.2% in [12]. Besides, the results for the growth in [13], in assay [14] and in [15] were 18.2%, 78.3% and 45.5%, respectively.
